Assay outcomes from PubChem.
HIV Env fusion: blocks HIV Env-driven cell-cell fusion. HeLa-JRFL Env/CEM21 cell fusion, luciferase. inhibition, % at 12.3 µM. 360,000 tested, 1.1% active;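 active = mean replicate inhibition score of at least 50 and every replicate individually at or above 50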;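 note: 0% = plate neutral controls and 100% = maraviroc near 300 nM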
EBV LMP1 NFkB: Epstein-Barr LMP1 NF-kappaB reporter inhibition. LMP1-induced NF-kappaB luciferase reporter cells, luminescence. inhibition, % at 12.5 µM. 350,000 tested, 0.69% active. AID 504558; in the data active = inhibition above about 41%;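 note: 0% = neutral control wells and 100% = reference inhibitor control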
NSD2 HMT inh: inhibitors of human histone methyltransferase NSD2 | O96028 | NSD2 peptide methylation, AlphaScreen, 120 min | inhibition, % at 12.5 µM | 310,000 tested, 0.54% active; in the data active = inhibition above about 50%
Glyco luc inh: blocks N-linked glycosylation in D54 reporter cells; AID 588692; reporter increase, % at 12.5 µM; 360,000 tested, 0.23% active; D54 ERlucT glycosylation luciferase reporter, 24 h; percent of 100 nM tunicamycin response;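 active = mean luciferase reporter signal, scaled so untreated is 0 and the glycosylation-blocking control 100, at or above a set limit in every replicate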;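 note: luciferase carries N-glycosylation sites so blocking glycosylation raises the light; 0% = median of neutral control wells and 100% = median of 100 nM tunicamycin wells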
Shn3 inh set2: inhibitors of Schnurri-3 3'UTR reporter in osteoblasts | Clone20 osteoblast Shn3 3'UTR firefly luciferase, 24 h | inhibition, % at 12.5 µM | 360,000 tested, 0.52% active;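 active = mean inhibition of at least 75% with every replicate also reaching 75%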;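 note: 0% = median of neutral control wells and 100% = pilot-screen positive control compound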
PAX8 reporter: PAX8 transcriptional activity inhibition. inhibition, % at 12.6 µM. RMG-I TPO-luciferase reporter, SteadyGlo, 24 h. 360,000 tested, 1.2% active;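 active = mean replicate inhibition at least 60% with every replicate also reaching 60%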;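 note: luciferase light reporting Pax8 driven TPO promoter activity; plate controls were median of neutral control wells for no effect and mitoxantrone controls for full effect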
Starred values were filed as active, the others as inactive; ? = inconclusive; nt = no result given; [ ] = another dose, or the depositor's remark. Most compounds without a hit are left out; they make up all but 2.8% or so of the library.

SMILES | HIV Env fusion | EBV LMP1 NFkB | NSD2 HMT inh | Glyco luc inh | Shn3 inh set2 | PAX8 reporter
C[C@@H]1CN([C@@H](C)CO)C(=O)c2cccc(NC(=O)c3cnccn3)c2O[C@@H]1CN(C)C | nt | nt | nt | nt | nt | -8
COC(=O)N1[C@H](C)C=C[C@]1(Cc1ccccc1)C(=O)NCCCNc1ncc(C(F)(F)F)cc1Cl | 103* | -1 | nt | -1 | 11 | -3
CC(=O)N1C[C@H]2[C@@H](c3ccccc31)[C@H](CO)N2C(=O)c1ccc(F)cc1 | nt | nt | nt | nt | nt | -24
COc1ccccc1CN1C[C@@H]2C[C@@H](C3=Cc4cc(Cl)ccc4OC3)N3CCC[C@@]23C1=O | 67* | 27 | 0 | 2 | 16 | 12
CC(=O)N(C)C[C@@H]1Oc2ncc(/C=C/c3ccccc3)cc2C(=O)N([C@H](C)CO)C[C@@H]1C | 15[16.7 µM] | nt | nt | nt | nt | nt
C[C@H]1CN([C@@H](C)CO)S(=O)(=O)c2ccc(C3=CCCCC3)cc2O[C@@H]1CN(C)Cc1ccccc1F | 13[16.7 µM] | nt | nt | nt | nt | nt
O=C(CCCn1c(=S)[nH]c2cc3c(cc2c1=O)OCO3)N1CCN(c2ccccc2)CC1 | -4 | 0 | nt | 1 | 1 | nt
C[C@H]1CCCCO[C@H](CN(C)C(=O)Nc2cccc3ccccc23)[C@@H](C)CN([C@@H](C)CO)C(=O)c2cc(NS(=O)(=O)c3ccc(F)cc3)ccc2O1 | 87*[16.7 µM] | nt | nt | nt | nt | 87*
O=C(COC(=O)/C=C/c1ccc(OC(F)F)cc1)Nc1ccc2[nH]c(=O)[nH]c2c1 | -13 | -28 | -2 | -5 | 97* | -12
N/C(=N\OC(=O)c1ccc(Cl)cc1Cl)c1ccccn1 | 22 | 56* | -4 | -22 | 63 | 77*
O=C(C1CCN(S(=O)(=O)N2CCCCC2)CC1)N1CCCCC1 | -24 | 56* | 3 | 4 | -12 | -11
Cc1ccc(CS(=O)(=O)c2ncc(Cl)c(C(=O)Nc3ccc(OC(F)F)cc3)n2)cc1 | 3 | ? | 1 | 5 | 94* | 21
Cc1ccc(S(=O)(=O)N(C)C[C@H]2Oc3ccc(NC(=O)Nc4cccc5ccccc45)cc3C(=O)N([C@H](C)CO)C[C@H]2C)cc1 | -1[16.7 µM] | nt | nt | nt | nt | -8
O=C1NC[C@@H](CCCCN2C[C@H](Cc3ccc(O)cc3)N(Cc3ccccc3)C(=O)C2=O)N(CCc2ccc(O)cc2)C1=O | 57* | nt | nt | nt | nt | -5
COC(=O)CCn1nnc(-c2cccs2)n1 | -89 | 3 | 6 | 1 | 10 | nt
Cc1ccccc1S(=O)(=O)N[C@@H]1CC[C@H](CCn2cc(Cc3ccccc3)nn2)O[C@H]1CO | 13[16.7 µM] | nt | nt | nt | nt | 17
CC=Cc1ccc2n(c1=O)C[C@H]1[C@H](CO)[C@@H](C(=O)NCCC)[C@@H]2N1CCC(F)(F)F (mixture of isomers) | nt | nt | nt | nt | nt | -14
COCC(=O)N1CCCCN2[C@H](C1)[C@@H](c1ccc(-c3ccc(C)cc3)cc1)[C@@H]2CO | nt | nt | nt | nt | nt | 115*
CCCCC(c1nnnn1CCOC)N1CCN(CC)CC1 (stereo not drawn) | 8 | 1 | nt | 1 | 16 | 2
CNC[C@@H]1Oc2cc(C#CC3CCCC3)ccc2S(=O)(=O)N([C@@H](C)CO)C[C@H]1C | 19[16.7 µM] | nt | nt | nt | nt | -2
c1ccc(-c2nc(-c3ccccn3)no2)cc1 | 33 | 41* | nt | -22 | 16 | nt
CN(C)CCN(Cc1ccco1)S(=O)(=O)c1csc(C(N)=O)c1 | 2 | 0 | 1 | 0 | 0 | -4
C=CCN1C(=O)[C@]2(O[C@H](CCO)[C@@H]([Si](C)(C)c3ccc(OC)cc3)[C@@H]2C)c2cc(N3CCOC3=O)ccc21 | 5[16.7 µM] | nt | nt | nt | nt | 17
CCCC(=O)Nc1ccc2c(c1)OC[C@H](C)N(Cc1ccccn1)C[C@@H](C)[C@@H](OC)CN(C)C2=O | 4[16.7 µM] | nt | nt | nt | nt | 8
O=C(Nc1cccc(F)c1)N[C@@H]1CC[C@H](CCNS(=O)(=O)c2cccc(Cl)c2)O[C@H]1CO | 67*[16.7 µM] | nt | nt | nt | nt | -14
SMILES | HIV Env fusion | EBV LMP1 NFkB | NSD2 HMT inh | Glyco luc inh | Shn3 inh set2 | PAX8 reporter
Cc1ccccc1-n1c(=O)c2ccccc2n2cnnc12 | 83* | 5 | -3 | 6 | -8 | nt
C[C@H](CO)N1C[C@H](C)[C@H](CN(C)S(=O)(=O)c2ccccc2)Oc2ccc(NC(=O)NC3CCCCC3)cc2CC1=O | 87* | 4 | nt | 0 | 2 | 3
Cn1nnnc1Sc1ncnc2scc(-c3cccs3)c12 | nt | 53* | nt | -14 | 28 | nt
CCOCc1c(C(=O)NC2=Nc3ccccc3NC(CC)=C2C(=O)OCC)oc2ccccc12 | 21 | 10 | -1 | -6 | 39 | 80*
N#C[C@@H]1[C@H](c2ccc(C#CC3CCCC3)cc2)[C@@H](CO)N1C(=O)Nc1ccc(F)cc1 | -27[16.7 µM] | nt | nt | nt | nt | -3
Cc1c(C(=O)N/N=C/c2cccnc2)sc(N)c1C#N | -25 | -49 | -1 | 40* | -35 | -16
C(=N\Nc1nc2ccccc2[nH]1)/c1cccc2cccnc12 | -140 | 71* | 4 | -12 | 78 | 4
COc1cccc(Oc2nnnn2-c2ccccc2)c1 | -53 | -10 | 14 | -1 | -57 | nt
O=C(O)c1ccc(N/N=C/c2c(F)cccc2Cl)cc1 | 50 | 14 | 1 | -18 | 15 | 82*
CCN1C(=O)C2(SC(NC(C)=O)=NN2C(C)=O)c2cc(C)cc(C)c21 (stereo not drawn) | nt | -1 | -4 | 5 | 3 | 27
COc1cccc(C(O)c2nc(-c3ccc(F)cc3OC)cs2)c1 (stereo not drawn) | -12 | nt | -1 | -1 | -16 | -8
Cc1ccc(C(=O)c2ccccc2C(=O)OCC(=O)Nc2cccc([N+](=O)[O-])c2)cc1 | nt | -4 | 0 | -2 | 20 | nt
C[C@@H]1CCCCO[C@H](CN(C)C(=O)NC2CCCCC2)[C@@H](C)CN([C@@H](C)CO)C(=O)c2cc(NC(=O)Cc3ccccc3)ccc2O1 | 14[16.7 µM] | nt | nt | nt | nt | nt
Cc1cccc(Oc2cc(NC(=O)c3ccccc3)cc([N+](=O)[O-])c2)c1 | nt | 11 | -3 | -5 | 87* | nt
CCN(CC)CCCNc1nc2cc(OC)c(OC)cc2c2nc(-c3ccccc3)nn12 | -35 | -12 | nt | 41* | -23 | -15
COc1cc(C2C3=C(COC3=O)Oc3cc4c(cc32)OCO4)cc(OC)c1O (stereo not drawn) | 31 | -9 | 6 | 11 | 8 | 90*
O=C(C[C@H]1CC[C@@H]2[C@H](COC[C@@H](O)CN2Cc2ccccc2F)O1)NCc1ccccc1F | nt | nt | nt | nt | nt | 0
O=C(O)c1[nH]c2ccccc2c1C(c1ccccc1)c1c(C(=O)O)[nH]c2ccccc12 | -2 | -7 | 7 | 2 | -8 | 0
Cc1cc(Cl)ccc1OCCCC(=O)Nc1cc(S(=O)(=O)N2CCOCC2)ccc1N1CCOCC1 | 114* | 3 | -4 | -1 | -40 | 28
